Experimental data from PubChem BioAssay (NCI).
This is part of a sample that, as a whole, favours compounds with a hit. Of some 79,000 tested, about 15% had one in any assay. The source made the active and inactive calls. Cut-off read from the data, not from the text of the source: active = growth inhibition above about 70%; inactive = the rest.

Columns and labels:
[1] = NCI Yeast Anticancer Drug Screen. Data for the wt1 strain (AID 149);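 note: 0% = growth of vehicle-treated wt1 cultures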; conditions: S. cerevisiae wt1 strain (SPY 50644) growth inhibition, active compounds read high
Method in brief: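 Yeast wt1 strain exposed to compounds; growth inhibition measured relative to vehicle-treated controls.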

[2] = NCI Yeast Anticancer Drug Screen. Data for the rad50EPP+ strain (AID 151);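 note: 0% = growth of vehicle-treated control cultures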; conditions: S. cerevisiae rad50 mutant strain, active compounds read high
Method in brief: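 Growth inhibition read against vehicle controls in rad50EPP+ yeast, a strain altered in DNA damage repair, after compound exposure.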

[3] = NCI Yeast Anticancer Drug Screen. Data for the mgt1 strain (AID 153); conditions: S. cerevisiae mgt1 mutant growth inhibition, active compounds read high
Method in brief: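 mgt1 yeast grown with test compound; read-out is growth inhibition versus vehicle-treated cultures.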

[4] = NCI Yeast Anticancer Drug Screen. Data for the rad50 strain (AID 155);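 note: 0% = growth of vehicle-only cultures of the same strain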; conditions: S. cerevisiae rad50 strain growth inhibition, active compounds read high
Method in brief: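 Yeast carrying a defined DNA repair defect were exposed to test compounds, and growth was compared with vehicle-treated controls to give percent inhibition.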

[5] = NCI Yeast Anticancer Drug Screen. Data for the mec2-1 strain (AID 157); conditions: S. cerevisiae mec2-1 strain, active compounds read high
Method in brief: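 Yeast mec2-1 mutant treated with compound. Readout: growth inhibition vs vehicle controls.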

[6] = NCI Yeast Anticancer Drug Screen. Data for the rad14 strain (AID 159);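 note: 0% = growth of vehicle-treated control cultures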; conditions: S. cerevisiae rad14 strain growth inhibition, active compounds read high
Method in brief: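 Yeast cells carrying a defined DNA-repair defect were exposed to compounds, and growth inhibition was calculated relative to vehicle-treated control cultures.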

[7] = NCI Yeast Anticancer Drug Screen. Data for the sgs1 mgt1 strain (AID 161);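 note: 0% = growth of cultures given vehicle only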; conditions: S. cerevisiae sgs1 mgt1 strain, active compounds read high
Method in brief: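 Read-out: growth inhibition vs vehicle controls. Cells: mutant yeast strain deficient in DNA damage repair.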

[8] = NCI Yeast Anticancer Drug Screen. Data for the CLN2oe strain (AID 163);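 note: 0% = growth of vehicle-only control cultures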; conditions: S. cerevisiae CLN2oe strain, active compounds read high
Method in brief: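 Read-out: yeast growth inhibition, expressed relative to vehicle-only controls. The strain bears an engineered cell-cycle alteration.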

[9] = NCI Yeast Anticancer Drug Screen. Data for the cln2 rad14 strain (AID 165);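 note: 0% = growth equal to vehicle treated cultures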; conditions: S. cerevisiae cln2 rad14 strain, active compounds read high
Method in brief: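 cln2 rad14 yeast strain; compound exposure; growth inhibition read vs vehicle controls.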

[10] = NCI Yeast Anticancer Drug Screen. Data for the bub3 strain (AID 167); conditions: S. cerevisiae bub3 mutant strain, active compounds read high
Method in brief: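 Compounds were applied to a genetically altered yeast strain carrying a cell-cycle control defect. Growth inhibition was scored against vehicle-treated controls.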

[11] = NCI Yeast Anticancer Drug Screen. Data for the wt2 strain (AID 169);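 note: 0% = growth of vehicle-treated yeast cultures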; conditions: S. cerevisiae wt2 strain growth inhibition, active compounds read high
Method in brief: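 Read-out: growth inhibition versus vehicle-treated control cultures after compound exposure of the yeast strain.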

[12] = NCI Yeast Anticancer Drug Screen. Data for the mlh1 strain (AID 171);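 note: 0% = growth of vehicle-treated control cultures of the same strain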; conditions: S. cerevisiae mlh1 strain growth inhibition, active compounds read high
Method in brief: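 Read-out: growth inhibition versus vehicle controls. Strain: engineered yeast with a defined DNA repair or cell cycle defect, compound-treated.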

[13] = NCI Yeast Anticancer Drug Screen. Data for the sgs1 strain (AID 173);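 note: 0% = growth of vehicle-only control cultures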; conditions: S. cerevisiae sgs1 mutant, active compounds read high
Method in brief: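 Read-out: yeast growth inhibition relative to vehicle controls, following compound exposure of a strain with a defined DNA repair/cell cycle alteration.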

[14] = NCI Yeast Anticancer Drug Screen. Data for the mlh1 rad18 strain (AID 175); conditions: S. cerevisiae mlh1 rad18 strain growth inhibition, active compounds read high
Method in brief: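 Yeast w/ defined DNA-repair lesions; compound exposure; growth vs vehicle controls → % inhibition.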

[15] = NCI Yeast Anticancer Drug Screen. Data for the rad18 strain (AID 177); conditions: S. cerevisiae rad18 mutant growth inhibition, active compounds read high
Method in brief: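 Readout: growth inhibition vs vehicle controls. Cells: genetically altered yeast strain, DNA repair defect.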

[16] = NCI Yeast Anticancer Drug Screen. Data for the rad52 strain (AID 147);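 note: 0% = growth of vehicle-treated control cultures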; conditions: S. cerevisiae rad52 mutant growth inhibition, active compounds read high
Method in brief: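 Read-out: growth inhibition versus vehicle-treated controls. Cells were a DNA repair-deficient yeast strain treated with compounds.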

[17] = at 5.0 µM (retest, dose inferred, filed as 0.5)
[18] = at 50.0 µM (retest, dose inferred, filed as 5.0)

Measured: growth inhibition

COc1ccc(N=CN(C)C)c(C)c1
active: [1]; at 100.0 µM 95% | [2]; at 100.0 µM 71% | [3]; at 33.0 µM 93% | [3]; at 100.0 µM 95% | [4]; at 33.0 µM 86% | [4]; [18] 78% | [4]; at 50.0 µM 91.5% | [4]; at 100.0 µM 95% | [5]; at 33.0 µM 85% | [5]; [18] 76% | [5]; at 50.0 µM 94% | [5]; at 100.0 µM 96% | [6]; at 33.0 µM 92% | [6]; at 100.0 µM 95% | [7]; [18] 97% | [7]; at 50.0 µM 93.5% | [8]; at 33.0 µM 84% | [8]; at 100.0 µM 93% | [9]; [18] 96% | [9]; at 50.0 µM 92% | [10]; at 33.0 µM 88% | [10]; [18] 95% | [10]; at 50.0 µM 91.9% | [10]; at 100.0 µM 94% | [11]; at 33.0 µM 87% | [11]; at 100.0 µM 96% | [12]; at 33.0 µM 93% | [12]; at 100.0 µM 96% | [13]; at 33.0 µM 89% | [13]; at 100.0 µM 95% | [14]; [18] 72% | [15]; at 33.0 µM 89% | [15]; at 100.0 µM 93%
inactive: [1]; at 1.2 µM -29% | [1]; at 3.7 µM -29% | [1]; at 11.0 µM -32% | [1]; at 33.0 µM 61% | [2]; at 1.2 µM -9% | [2]; at 3.7 µM -62% | [2]; at 11.0 µM -62% | [2]; at 33.0 µM -34% | [3]; at 1.2 µM -40% | [3]; at 3.7 µM -51% | [3]; at 11.0 µM -43% | [4]; at 1.2 µM -1% | [4]; at 3.7 µM 1% | [4]; [17] 50% | [4]; at 11.0 µM -19% | [5]; at 1.2 µM -44% | [5]; at 3.7 µM -70% | [5]; [17] 46% | [5]; at 11.0 µM -43% | [6]; at 1.2 µM -63% | [6]; at 3.7 µM -54% | [6]; at 11.0 µM -43% | [7]; [17] -4% | [8]; at 1.2 µM -28% | [8]; at 3.7 µM -34% | [8]; at 11.0 µM -10% | [9]; [17] 63% | [10]; at 1.2 µM -30% | [10]; at 3.7 µM -9% | [10]; [17] 44% | [10]; at 11.0 µM -28% | [11]; at 1.2 µM -26% | [11]; at 3.7 µM -39% | [11]; at 11.0 µM -27% | [12]; at 1.2 µM -37% | [12]; at 3.7 µM -3% | [12]; at 11.0 µM -16% | [13]; at 1.2 µM -45% | [13]; at 3.7 µM -40% | [13]; at 11.0 µM -59% | [14]; [17] 44% | [14]; at 50.0 µM 48.4% | [15]; at 1.2 µM -50% | [15]; at 3.7 µM -55% | [15]; at 11.0 µM -8%

Cc1cccc2c1nc1ccc(Cl)cc1[n+]2C
inactive: [16]; at 1.2 µM 0% | [16]; at 3.7 µM 9% | [2]; at 1.2 µM -4% | [2]; at 3.7 µM 4% | [2]; at 11.0 µM 64% | [3]; at 1.2 µM 0% | [3]; at 3.7 µM 7% | [3]; at 11.0 µM 59% | [4]; at 1.2 µM 2% | [4]; at 3.7 µM 9% | [4]; [17] 11% | [5]; at 1.2 µM 1% | [5]; at 3.7 µM 18% | [5]; [17] 3% | [6]; at 1.2 µM 2% | [6]; at 3.7 µM 8% | [6]; at 11.0 µM 57% | [7]; [17] 26% | [8]; at 1.2 µM -5% | [8]; at 3.7 µM -4% | [9]; [17] 4% | [10]; at 1.2 µM 0% | [10]; at 3.7 µM 10% | [10]; [17] 0% | [11]; at 1.2 µM -2% | [11]; at 3.7 µM 2% | [12]; at 1.2 µM -3% | [12]; at 3.7 µM 7% | [13]; at 1.2 µM 3% | [13]; at 3.7 µM 13% | [14]; [17] 25% | [15]; at 1.2 µM 25% | [15]; at 3.7 µM 62%
active: [16]; at 11.0 µM 79% | [16]; at 33.0 µM 98% | [16]; at 100.0 µM 97% | [2]; at 33.0 µM 93% | [2]; at 100.0 µM 95% | [3]; at 33.0 µM 98% | [3]; at 100.0 µM 98% | [4]; at 11.0 µM 84% | [4]; at 33.0 µM 96% | [4]; [18] 96% | [4]; at 50.0 µM 98% | [4]; at 100.0 µM 97% | [5]; at 11.0 µM 85% | [5]; at 33.0 µM 96% | [5]; [18] 96% | [5]; at 50.0 µM 98.8% | [5]; at 100.0 µM 97% | [6]; at 33.0 µM 97% | [6]; at 100.0 µM 97% | [7]; [18] 97% | [7]; at 50.0 µM 98.8% | [8]; at 11.0 µM 89% | [8]; at 33.0 µM 96% | [8]; at 100.0 µM 95% | [9]; [18] 95% | [9]; at 50.0 µM 96.5% | [10]; at 11.0 µM 82% | [10]; at 33.0 µM 95% | [10]; [18] 94% | [10]; at 50.0 µM 98% | [10]; at 100.0 µM 96% | [11]; at 11.0 µM 92% | [11]; at 33.0 µM 97% | [11]; at 100.0 µM 95% | [12]; at 11.0 µM 82% | [12]; at 33.0 µM 97% | [12]; at 100.0 µM 97% | [13]; at 11.0 µM 89% | [13]; at 33.0 µM 97% | [13]; at 100.0 µM 97% | [14]; [18] 95% | [14]; at 50.0 µM 98.3% | [15]; at 11.0 µM 91% | [15]; at 33.0 µM 97% | [15]; at 100.0 µM 96%
